From PubChem BioAssay (NCATS) come the findings set out here.

Each structure is given as a SMILES string. Several values for one entry are separate records, joined by “and”; a condition that tells them apart may be missing. Equal entries are not always repeated. Records with an inconclusive call do not appear. Activity calls are given as the source filed them. Calls come from the whole dose curve.

The nature of this assay: Primary qHTS to identify inhibitors of SARS-CoV-2 cell entry (AID 1645846). Note: nearly all actives have a fitted effect of over 45% in size. The conditions noted are these: SARS-CoV-2 pseudovirus cell entry assay, luminescence; activity change, negative = inhibition: at 57.1 µM (top of the series) unless noted; series mostly up to 57.1 µM. The essentials:
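Data are normalized to wells receiving SARS-CoV-2-S pseudoparticles and those given bald particles. Entry signal was luciferase luminescence in stable hACE2 Expi293F cells, 48 hr post-infection, after 1 hr compound pretreatment.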
For `CCN1CC(CCN2CCOCC2)C(c2ccccc2)(c2ccccc2)C1=O` (centres undefined), the activity change, negative = inhibition was -22.6%. On to `CCC(C(=O)NC(=O)NC(C)=O)c1ccccc1` (centres undefined), for which the outcome was inactive. Same read-out and setting: for `C=CC(N)CCC(=O)O` (centres undefined) the value was “inactive [at 27.1 µM]”; for `Oc1cccc(O)c1`, “inactive”; for `CO[C@@]1(NC(=O)Cc2cccs2)C(=O)N2C(C(=O)O)=C(COC(N)=O)CS[C@@H]21`, “inactive”. Same read-out and setting: the result for `CCCCOCCOC(=O)c1cccnc1` reads “inactive”; that for `COC(=O)c1cccnc1`, “inactive”. The same measure, in the same setting: for `O=C(O)CCCCC1CCSS1` (centres undefined) the value was “inactive”; for `C[C@H](CS)C(=O)N1CCC[C@H]1C(=O)O`, “inactive”. In the case of `COc1cccc(OC)c1C(=O)N[C@@H]1C(=O)N2[C@@H]1SC(C)(C)[C@@H]2C(=O)O`, the activity change, negative = inhibition was -19.9%. On to `COc1cc(C)c(Cc2cnc(N)nc2N)cc1OC`, for which the molecule was called inactive.

On to `COC(=O)c1cc(Cl)ccc1NS(=O)(=O)C(F)(F)F`, for which the molecule was called inactive. With `c1ccc2c(CC3=NCCN3)cccc2c1`, the activity change, negative = inhibition amounted to 0.334%.

`Cc1cc(OI)c(C(C)C)cc1-c1cc(C(C)C)c(OI)cc1C`: the call was inactive.

For the molecule `C[C@]12CCC(=O)C=C1CC[C@H]1[C@@H]3CC[C@](O)(C(=O)CO)[C@@]3(C)C[C@H](O)[C@@]12F`, the activity change, negative = inhibition is -15.9%. With `COc1ccc(-c2ccc3cc(C(=O)O)ccc3c2)cc1C12CC3CC(CC(C3)C1)C2`, the activity change, negative = inhibition was -13.5% and -15.7%. With `CCCCCCCCCCCCCCCCCC(=O)OCC(O)CO` (centres undefined), the outcome was inactive. Consider `N#C[C@H]1C[C@H]2C[C@@H]2N1C(=O)[C@@H](N)C12CC3CC(CC(O)(C3)C1)C2`, for which the activity change, negative = inhibition was -17.5%. For `C[C@]12CCC(=O)C=C1CC[C@@H]1[C@@H]2[C@@H](O)C[C@@]2(C)[C@H]1CC[C@]2(O)C(=O)COC(=O)CCC(=O)O`, the molecule was classed as inactive.
